Hits are enriched below; roughly 4.1% of the tested compounds scored in any of these assays.
ssDAF12 agonist: activators of S. stercoralis DAF-12 nuclear receptor; 370,000 tested, 1% active; AID 652126; HEK293 ssDAF-12/GRIP1 lit1-tk-luc reporter, luminescence; % of 3 µM dafachronic acid response; activation, % at 6.8 µM;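 active = activation above the mean over all tested compounds plus 3 SD, cut at about 0.9% in these data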;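 also: 0% = DMSO-only wells and 100% = 3 µM delta7-dafachronic acid wells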
DAX1 inh-1: blocks DAX1 repression of SF-1 activated StAR promoter. HEK293T StAR-luciferase reporter, SF-1/DAX-1 repression relief. inhibition, % at 6.8 µM. 370,000 tested, 1.1% active;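 active = inhibition above the mean over all tested compounds plus 3 SD, cut at about 3.6% in these data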;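 also: 0% = DAX-1 cells with DMSO and 100% = cells lacking DAX-1 with DMSO; higher inhibition means more luminescence from relief of DAX-1 repression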
hcDAF12 agonist: H. contortus DAF-12 activation, primary screen; activation, % at 6.8 µM; HEK293 hcDAF-12 lit1-tk-luc reporter, luminescence; 0% DMSO, 100% Δ7-dafachronic acid; 370,000 tested, 1.4% active;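 active = activation above the mean of all tested compounds plus 3 SD, cut at about 5.5% in these data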;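 also: 100% = response to 3 µM Δ7-dafachronic acid high control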
DAX1 inh-2: inhibits human nuclear receptor DAX1; 340,000 tested, 0.99% active; HEK293 Gal4-DAX1 luciferase reporter, luminescence; P51843; inhibition, % at 6.75 µM; AID 504766;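 active = inhibition above the mean over all tested compounds plus 3 SD, cut at about 4.2% in these data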;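 also: 0% = DAX1-transfected cells with DMSO and 100% = empty-vector control cells with DMSO; inhibition shows as a rise in luminescence from relieved DAX1 repression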
Target sequence (P51843 207-470 limits assumed): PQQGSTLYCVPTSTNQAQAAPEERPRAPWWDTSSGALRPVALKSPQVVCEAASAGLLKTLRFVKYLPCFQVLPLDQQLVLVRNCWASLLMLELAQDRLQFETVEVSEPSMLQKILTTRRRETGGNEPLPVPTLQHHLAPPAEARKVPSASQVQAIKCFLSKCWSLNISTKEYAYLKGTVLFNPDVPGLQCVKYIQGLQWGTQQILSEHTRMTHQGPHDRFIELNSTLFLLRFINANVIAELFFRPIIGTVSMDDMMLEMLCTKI
hgDAF-12 ag: activates the H. glycines DAF-12 receptor ligand-binding domain; HEK293 GAL4-hgDAF12 UAS-luciferase reporter, agonist luminescence; normalized to butyrate control; activation, % at 6.8 µM; 370,000 tested, 1.8% active; AID 687014;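 active = activation above a cutoff set at the mean of all screened compounds plus 3 SD, cut at about 10% in these data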;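 also: 0% = DMSO wells and 100% = sodium butyrate wells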
* marks the source's active call; other numbers are inactive results; · = not tested or not shown.

SMILES	ssDAF12 agonist	DAX1 inh-1	hcDAF12 agonist	DAX1 inh-2	hgDAF-12 ag
O=C(Nc1ccc2c(c1)OCCO2)c1oc2ccccc2c1NC(=O)C1CC1	-1.9	0.9	-1.0	-1.1	-2.4
COc1ccc(-c2cc3nc[nH]c(=O)c3s2)cc1	-0.2	1.2	0.7	-1.3	10.6*
O=C(Nc1ccccc1C(=O)NCCc1ccccc1)c1ccco1	0.3	0.7	4.7	1.7	10.6*
NC(=O)Nc1ccccc1C(=O)N1CCC(O)(c2ccc(Cl)cc2)CC1	·	·	·	5.4*	·
COc1ccc2oc(=Nc3ccc(C(=O)O)cc3)c(C(=O)NCc3ccco3)cc2c1	-1.4	-0.8	-1.6	4.1	0.4
Cc1ccc(S(=O)(=O)Nc2ccc(-c3cn4ccc(C)cc4n3)cc2)cc1	-1.5	0.4	-0.9	0.1	3.9
Oc1ccc2ccccc2c1C=NNc1ccccn1	2.0*	-4.2	6.0*	0.5	2.1
CCNC(=S)Nc1c(C)n(C)n(-c2ccccc2)c1=O	-1.3	-0.1	-0.9	0.9	3.8
Cc1ccc2nc(NC(=O)c3ccc(Cl)s3)sc2c1	-0.2	4.0*	2.8	9.8*	8.0
CCC(=O)NC(c1ccc(N(C)C)cc1)c1c(O)ccc2ccccc12 (stereo unspecified)	-0.5	0.3	6.3*	0.2	1.5
Cc1cccc2sc(NC(=O)c3ccc(Cl)s3)nc12	1.1*	-0.4	2.3	1.4	4.8
CN(Cc1ccc2c(c1)CCCN2C)C(=O)[C@H]1O[C@@H](n2cnc3c(N)ncnc32)[C@H](O)[C@@H]1O	-1.0	-1.1	-3.6	·	-3.5
CC(C)[C@@H]1Cc2[nH]n(C)c(=O)c2[C@H](c2ccc(F)cc2)O1	-0.4	4.1*	3.2	·	-2.5
O=c1cc(-c2ccc3c(c2)OCCO3)oc2ccc(Cl)cc12	0.6	1.7	0.5	1.7	12.2*
CCc1ccc(NC(=S)N2CCN(C)CC2)cc1	-0.6	2.7	3.6	1.0	0.5
O=CNc1cc(-c2ccccc2)cn2c(-c3ccc(F)c(Cl)c3)cnc12	1.5*	1.3	-0.6	·	2.4
Nc1cc(N)nc(SCc2ccccc2)n1	-0.7	2.1	0.6	2.8	7.2
O=C(OCc1ccccc1)c1c(-c2ccccc2)oc2c1C(OCCO)CCC2 (stereo unspecified)	1.5*	-1.1	0.8	·	0.7
Cc1nn(CC(=O)NC2CC2)c(C)c1S(=O)(=O)N(C)C	-0.8	-0.6	-1.3	1.1	3.0
O=C1C(Nc2ccccc2)=C/C(=N/S(=O)(=O)c2cccs2)c2ccccc21	·	·	·	-6.0	·
O=C(COC(=O)c1cccc(-n2cnnn2)c1)c1ccc(F)cc1	-0.2	3.5	2.7	-1.0	4.6
O=C(NC1CCCCCC1)c1ccc(=O)n(Cc2ccccc2)n1	-1.6	-0.4	-1.3	4.5*	-1.7
COc1ccc(CN2C/C(=C/c3ccc(C)cc3)N3C(=O)C[C@@H](c4ccccc4)N=C23)c(OC)c1	-1.2	-1.3	-1.4	·	1.7
COc1cc(C(O)c2nc(-c3cccc(C(C)C)c3)cs2)ccc1F (stereo unspecified)	-1.6	-0.2	-1.0	·	0.3
CCCOCc1ccc(O)c2ncccc12	-0.8	-0.1	1.0	0.9	12.3*
SMILES	ssDAF12 agonist	DAX1 inh-1	hcDAF12 agonist	DAX1 inh-2	hgDAF-12 ag
CC(=O)Nc1cccc(NC(=O)C(=O)c2cn(CC(=O)N3CCCC3)c3ccccc23)c1	1.2*	1.6	6.0*	0.0	5.3
Nc1cc(Cl)ccc1C(=O)OCC(=O)N1CCOCC1	-1.1	-0.7	-1.2	1.1	4.6
C#CCNC[C@@H]1CSCCS(=O)(=O)N1	0.9*	0.7	-1.4	·	-0.9
CCCOc1ccc(C(=O)Nc2cccnc2)cc1	-1.4	0.0	-1.5	-0.3	-0.2
CSc1nsc(/C=C/Nc2ccc(C)c(C)c2)c1C#N	0.1	0.2	4.0	2.2	1.7
Oc1ccc(/C=N/Nc2ncnc3c2ncn3Cc2ccccc2)cc1O	1.3*	0.3	-2.0	-0.4	1.3
N/C(=N\OC(=O)c1ccco1)c1ccccc1	-0.6	3.1	3.0	3.7	8.4
O=C(CSc1ncnc2c1cnn2-c1ccccc1)Nc1ccccc1	-0.9	0.6	1.1	-0.9	1.0
COC(=O)c1sc(NC(=S)NC(=O)c2cccc(Br)c2)nc1C	-0.3	-0.2	3.8	4.6*	3.8
CCN(CC(=O)Nc1c(F)cccc1F)C(=O)c1cc(C)nc2ccccc12	1.0*	-1.0	2.1	1.0	-0.1
COCC(C)n1c(COc2ccccc2F)nnc1SCC(=O)c1c(N)n(C)c(=O)n(C)c1=O (stereo unspecified)	-2.2	0.1	-1.1	0.8	-2.1
c1ccc(-c2nc3c4ccccc4ccn3c2CC2CCCCC2)cc1	0.5	1.2	5.6*	·	6.0
O=C1CCNc2c(Cl)cc(Cl)cc21	-1.3	0.3	-1.3	5.0*	-0.5
COc1ccc(C2=NN(S(C)(=O)=O)C(c3cccs3)C2)cc1 (stereo unspecified)	0.1	2.7	1.1	0.6	4.8
COC(=O)c1ccc(NC(=O)C2CC3CCC2C3)cc1 (stereo unspecified)	-0.5	0.9	-0.4	1.5	7.1
Cc1cc(NC(=O)CCc2ccccc2)c([N+](=O)[O-])cc1C	-1.4	-0.2	-0.8	0.1	1.5
CSCCC(NC(=O)c1ccco1)C(=O)NC1CCC(C)CC1 (stereo unspecified)	-0.9	3.7*	2.8	-0.3	2.4
COc1cccc(-c2cc3nc(NCc4cccnc4)n(C)c(=O)c3s2)c1	1.0*	2.0	5.1	·	8.9
Cc1cc(C)nc(N2CCC(C(=O)N(C)CCc3ccccc3)CC2)n1	-1.1	-2.5	-2.1	·	-0.3
COc1ccccc1OCC(=O)Nc1ccccn1	-0.2	3.4	5.2	1.7	13.1*
C#Cc1ccc([C@@H]2C=C(C(=O)NCc3ccccc3)O[C@H](OCCCCO)C2)cc1	-1.5	0.1	-0.5	0.2	-0.3
CC(C)[C@H](N)C(=O)N[C@H](C(=O)N1CCC2CCN(S(=O)(=O)c3ccccc3)CC21)C(C)C (stereo partly specified)	-1.2	-0.1	-1.2	·	0.5
Cn1c(C(=O)O)cc2c(=O)n3ccccc3nc21	-1.4	0.3	-1.6	0.6	-0.3
CC(=O)Nc1nc2c(F)cccc2s1	-1.0	-0.1	0.2	-0.4	0.6
COC(=O)c1ccc2c(=O)n(CCCCCC(=O)NC3CCCCC3)c(=O)[nH]c2c1	-1.0	2.3	5.8*	·	2.1
Cc1ccc(CCNC(=O)C2CCN(S(=O)(=O)N3CCC4(CC3)OCCO4)CC2)cc1	-1.7	0.1	6.0*	0.2	1.0
O=C(Nc1cccnc1Cl)c1cc(-c2ccco2)on1	-0.2	1.8	0.4	1.0	13.0*
C=CC[C@@]1(c2ccccc2)Oc2ccccc2-c2nc3ccccc3nc21	-1.6	-0.6	-2.1	·	-2.2
C/C(=N\NC(=O)c1sccc1C)c1cccnc1	-0.3	4.2*	4.2	0.9	8.8
